“And” between values parts separate entries of the source, which are not always exact repeats. Equal values may be shown once. Inconclusive results are not listed. A number with no mark means an inactive call. The source made the active and inactive calls. The call rests on the fitted dose curve.
The compounds below were run against Estrogen receptor (Homo sapiens) (UniProt P03372) (assay: qHTS assay for small molecule agonists of estrogen receptor alpha signaling (AID 588514; further: nearly all actives have a fitted effect of over 70% in size)). Conditions: ER-alpha-UAS-bla HEK293, beta-lactamase ratio, 18 h; series mostly up to 76.8 µM; activation: at the top concentration.
Text: NIH Chemical Genomics Center [NCGC]
U.S. Environmental Protection Agency [EPA]
National Institutes of Environmental Health Sciences [NIEHS]
National Toxicology Program [NTP]
Estrogen receptor alpha (ER-alpha) is an important member of nuclear hormone receptors. ER-alpha plays important role in breast cancer as well as in other women's health issues. The majority of breast cancers is estrogen receptor (ER) positive and depends on estrogen for growth. There is also growing concern for some of environmental chemicals which may contribute the increasing the incidence of breast cancer. Therefore, it is important to understand the effect of environmental chemicals in ER-alpha signaling pathway.
NCGC Assay Protocol Summary
Using a beta-lactamase reporter-gene under control of the ER response element, a cell-based assay [ER-alpha-UAS-bla GripTiteTM cell-Based Assay from Invitrogen] was used to measure ER-alpha signaling pathway in agonist mode. ER-alpha-UAS-bla-GripTite HEK 293 cells were used with assay medium containing 2% charcoal/dextran treated FBS, 0.1 mM NEAA and 1 mM sodium pyruvate. Cells were cultured in this assay medium overnight in the flasks before the assay. The assay was performed in clear bottom black Greiner 1536-well plates. 17-beta-estradiol was used as a positive control in the screen. Library compounds were measured for their ability to either stimulate the reporter gene activity. Compounds were screened in a titration series in 1536-well format. […] Data was normalized relative to 17-beta-estradiol control (20 nM, 100%), and DMSO only wells (basal, 0%). Concentration-response titration points for each compound were fitted to the Hill equation yielding concentrations of half-maximal stimulation (EC50) and maximal response (efficacy) values.
qHTS protocol for ER-alpha beta-lactamase assay in agonist mode
[Step] [Parameter] [Value] [Description]
1. Reagent; 6 uL; 5000 cells/well
2. Incubation; 37 C for 4 hrs
4. Controls (17-beta-estradiol); 23 nL
- Dose response, start 1uM, 1:3 dilutions with duplicates
- Two columns with 20 and 0.5 nM (final) concentration.
5. Incubation; 37 C for 18 hrs
6. Detection reagent; 1 uL of CCF4-dye
7. Incubation; RT for 2 hrs
8. Detection; Fluorescence; Envision plate reader or Acumen plate reader

Chain of Estrogen receptor (Homo sapiens) (P03372 whole entry, looked up): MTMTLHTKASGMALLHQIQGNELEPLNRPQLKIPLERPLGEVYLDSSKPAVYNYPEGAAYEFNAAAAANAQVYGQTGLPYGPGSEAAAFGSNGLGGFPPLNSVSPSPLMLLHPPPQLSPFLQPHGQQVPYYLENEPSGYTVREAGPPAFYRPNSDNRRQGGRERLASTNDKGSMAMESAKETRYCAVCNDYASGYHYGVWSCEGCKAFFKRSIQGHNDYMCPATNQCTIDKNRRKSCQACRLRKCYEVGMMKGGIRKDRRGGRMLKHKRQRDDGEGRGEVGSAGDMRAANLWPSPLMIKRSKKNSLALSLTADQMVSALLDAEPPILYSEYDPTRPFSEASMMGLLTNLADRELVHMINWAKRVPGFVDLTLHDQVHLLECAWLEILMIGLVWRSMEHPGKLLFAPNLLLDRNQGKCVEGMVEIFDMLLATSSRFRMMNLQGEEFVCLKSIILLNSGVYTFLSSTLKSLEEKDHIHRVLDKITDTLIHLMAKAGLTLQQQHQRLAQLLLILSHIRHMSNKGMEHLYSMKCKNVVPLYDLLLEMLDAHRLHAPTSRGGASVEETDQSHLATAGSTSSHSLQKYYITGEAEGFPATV

Row | Compound | activation [%] | Potency
1 | CCCCCCCCCCCCCCCCCC(=O)O | 8.99 | –
2 | C=CCCCCCCCCC(=O)O | -2.88 | –
3 | Nc1ccc([N+](=O)[O-])cc1O | – | inactive
4 | Nc1ccc(O)c(C(=O)O)c1 | – | inactive
5 | NCCO | – | 12.6 µM (active)
6 | c1ccc2sc(SSc3nc4ccccc4s3)nc2c1 | – | inactive
7 | COc1cc(CNC(=O)CCCC/C=C/C(C)C)ccc1O | 11.7 | –
8 | O=C(Nc1ccccc1)c1cc([N+](=O)[O-])ccc1Cl | -1.39 | –
9 | Nc1cc(-c2ccncc2)c[nH]c1=O | -1.08 | –
10 | CN1CCC[C@H]1c1cccnc1 | – | inactive
11 | CCCOC(=O)c1ccc(O)cc1 | – | 5.01 µM (active) and 3.55 µM (active)
12 | Nc1ccc(O)c([N+](=O)[O-])c1 | 5.95 | –
13 | O=c1cc(-c2ccccc2)oc2ccccc12 | 14.8 | –

Reference: PubChem BioAssay (NCATS)
